# Screens from PubChem BioAssay.
# In the library only some 7.3% were active in any assay of this set; here they are far more common.
# IP6K1 inhibitor: Primary qHTS assay for small molecule inhibitors of Inositol hexaphosphate kinase 1 (IP6K1); 140,000 compounds, 0.81% hits; activity change, % (series mostly up to about 58 µM); IP6K1 kinase, ADP-Glo luminescence, 2 h; stronger effect = lower value; in the data active = activity change below about -25%
# Target sequence (Q92551 whole entry, looked up): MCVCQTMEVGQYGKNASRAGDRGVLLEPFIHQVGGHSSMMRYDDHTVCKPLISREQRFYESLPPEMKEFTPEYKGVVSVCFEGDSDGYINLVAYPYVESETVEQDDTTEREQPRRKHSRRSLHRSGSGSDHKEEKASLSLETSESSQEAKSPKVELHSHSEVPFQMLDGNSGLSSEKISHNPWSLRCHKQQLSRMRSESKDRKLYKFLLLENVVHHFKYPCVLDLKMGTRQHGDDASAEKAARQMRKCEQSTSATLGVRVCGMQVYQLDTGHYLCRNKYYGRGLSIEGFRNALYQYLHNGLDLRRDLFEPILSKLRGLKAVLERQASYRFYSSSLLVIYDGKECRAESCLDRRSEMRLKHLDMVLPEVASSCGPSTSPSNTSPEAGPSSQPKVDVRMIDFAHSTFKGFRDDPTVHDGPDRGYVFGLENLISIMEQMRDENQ
#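 ADP-Glo luminescence measures ADP made by human IP6K1 during a 2 h RT reaction with ATP/IP6 (mix at 1.3 mM/130 uM); top library doses 57.5 and 19.1 uM final.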
# Luciferase inh: Firefly luciferase inhibition profiling of diverse chemical library using quantitative high-throughput screening | Potency, µM (series often up to 115 µM), most hits filed as inhibitors | 76,000 compounds, 2.5% hits | purified P. pyralis luciferase, luminescence, biochemical | Luciferin 4-monooxygenase (Photinus pyralis), P08659; note: potency is the fitted concentration of half-maximal effect; nearly all actives have a fitted effect of over 65% in size
#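 Purified 10nM P. pyralis luciferase with 10uM D-luciferin and 10uM ATP in 50mM Tris acetate pH 7.5, 10mM Mg acetate, 0.01% Tween-20, 0.05% BSA. qHTS titration; luminescence read by CCD imager.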
# NIH3T3 tox: Cytotoxic Profiling in NIH 3T3 Cell Line of Diverse Libraries Using Quantitative High-Throughput Screening; NIH 3T3 viability, CellTiter-Glo ATP luminescence, 48-72 h; Potency, µM (top dose mostly 96.7 µM), for the others: at the top dose activity change, negative = cytotoxicity, usual class: inhibitors; 94,000 compounds, 4.3% hits; AID 1345082, 2018; note: potency is the fitted concentration of half-maximal effect; nearly all actives have a fitted effect of over 55% in size
#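 Cells were seeded at 400 per well, treated with pin-transferred compound, and kept 48 or 72 hr at 37 °C before CellTiter-Glo addition and luminescence imaging of cellular ATP.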
# HEK cytotox: Cytotoxic Profiling in HEK 293 Cell Line of Diverse Libraries Using Quantitative High-Throughput Screening | AID 1345083, 2018 | HEK 293 viability, ATP luminescence (CellTiter-Glo), 48-72 h | Potency, µM (titrated, usually from 115 µM), without a hit: at the highest dose activity change, negative = cytotoxicity, usual class: inhibitors | 94,000 compounds, 6.6% hits; note: potency is the fitted concentration of half-maximal effect; nearly all actives have a fitted effect of over 60% in size
#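 Cytotoxicity was scored by loss of ATP-coupled luminescence (CellTiter-Glo) in HEK 293 cells. Compound treatment ran 48 or 72 hr at 37 degree Celsius, 5% CO2, 95% humidity.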
# HEK293 viab: GF-AFC viability counterscreen for inhibitors of alpha-synuclein gene (SNCA) expression; 150,000 compounds, 0.12% hits; HEK-293-SNCA-luc viability, GF-AFC fluorescence, 24 h; Potency, µM (series often up to 57.1 µM), for inactives: top-dose activity change, negative = cytotoxicity, most hits filed as cytotoxic;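 note: potency is the fitted concentration of half-maximal effect; 0% = DMSO-treated cells and -100% = medium-only wells without cells; nearly all actives have a fitted effect of over 30% in size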
#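 HEK-293-SNCA-luc cells (1500/well) plated 24 h, then exposed 24 h to a dilution series; GF-AFC added 30 min at 37C, fluorescence 405/540 nm; normalised to medium-only and DMSO wells, Hill fit.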
# SNCA expr inhib: Primary qHTS assay for inhibitors of alpha-synuclein gene (SNCA) expression; HEK-293 SNCA-luciferase knock-in, luminescence, 24 h; Potency, µM (top dose mostly 57.2 µM), inactives show at the highest dose activity change, negative = inhibition, usual class: inhibitors; 140,000 compounds, 0.17% hits; AID 1671194, 2021;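 note: potency is the fitted concentration of half-maximal effect; plate controls were DMSO cells for no effect and cell-free wells for full effect; nearly all actives have a fitted effect of over 45% in size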
# Starred values were filed as active, the others as inactive; i = inactive; ? = inconclusive; . = no result given; [ ] = another dose, or the depositor's remark. Unless noted, calls come from the whole dose curve; as a rule, active = well fitted curve in the direction sought with a large enough effect; inconclusive = small, poorly fitted or top-dose-only effect, or another doubt; inactive = no such curve, though single readings can be large; an effect the other way counts as inactive or inconclusive. Unless noted, % is set by controls: 0 for no effect and ±100 for the full control effect.
SMILES,IP6K1 inhibitor,Luciferase inh,NIH3T3 tox,HEK cytotox,HEK293 viab,SNCA expr inhib
CC(=O)Nc1cccc(-c2cc(-c3ccncc3)c3cncn3c2)c1,2,i,?,?,10%[87.6 µM],-21%[87.6 µM]
CC1(c2ccccc2)N(Cc2cccnc2)C(=O)OC12CCN(C(=O)COc1ccccc1C(N)=O)CC2 (configuration not stated),7,i,?,i,1%,-8%
COC(=O)c1ccc(COCC2=CC(C)(C)COc3ccc(OC)cc32)cc1,19,.,?,?,.,.
Cc1ccc(C2Cn3nnc(C(=O)N4CCC(C(=O)Nc5ccc(Cl)c(C)c5)CC4)c3CO2)cc1 (configuration not stated),-1,35µM*,-1%,5%,13%,120%
COc1ccc(-c2ccc(C(=O)NC3CC3)cc2)nn1,-22,.,?,89µM*,.,.
O=C(c1cccc2[nH]ccc12)N1CC(Oc2cccc(-c3nc(-c4ccccc4)no3)c2)C1,-2,?,?,35µM*,-13%,61%
O=C1NCCCCCCN(Cc2ccncc2)[C@@H]2CN(C(=O)Nc3ccccc3)CC[C@H]12,25,i,?,-25%,-24%,?
O=C(Nc1ccccc1F)NC1CCN(Cc2cccc(-c3cccs3)c2)CC1,-4,.,25µM*,25µM*,10%[12.5 µM],?
O=C(NCC(=O)N1CCC(Cc2ccccc2)CC1)c1ccc(-c2cnc3ccccc3c2)cc1,-11,.,?,10µM*,4%[12.5 µM],?
COc1ccc(Nc2ccnc(N3CCC(C(=O)N4CCN(C)CC4)CC3)n2)cc1,-4,.,-25%,?,11%[12.5 µM],-5%
Cn1nc(N2CCC(NC(=O)c3ncccn3)CC2)ccc1=O,0,i,i,-1%,4%,30%
CC1=C[C@@H](CNC2CCOCC2)[C@H](C(C)C)C[C@H]1Cc1nc2ccc(Cl)cc2[nH]1,12,i,100µM*,?,-25%[87.6 µM],5%[87.6 µM]
COc1cccc(C(=O)N2CCCCCC2c2nnc(-c3ccccc3)o2)c1 (configuration not stated),4,.,-32%,?,-17%,-16%
COc1ccc(-c2cc(N3CCCC(NC(=O)c4cc(C)cc(C)c4)C3)n[nH]2)cc1 (configuration not stated),0,?,40µM*,45µM*,-3%,-9%
Cc1ccc(CNC(=O)c2sc3nc(-c4ccccc4)cn3c2C)cc1,-6,.,.,.,17%,-6%
O=C1CCCN1CCC1CCCCN1C(=O)c1cn(Cc2ccc(F)cc2Cl)nn1 (configuration not stated),9,i,-24%,-6%,-6%,-19%
Cc1ccc(C2Cn3cnc(C(=O)N4CCC(C(=O)NCc5ccc(F)cc5F)CC4)c3CO2)cc1 (configuration not stated),-2,?,-4%,-23%,13%,43%
COc1ccc(NC(=O)C2CCN(C(=O)c3ncn4c3COC(c3ccc(OC)cc3)C4)CC2)cc1 (configuration not stated),0,i,-21%,-14%,4%,-10%
O=C(Cc1ccc(N(Cc2cccc(F)c2)C(=O)c2ccco2)cc1)Nc1ccccc1,-11,i,35µM*,45µM*,-10%,?
COc1ccc(-c2cnc3n[nH]c(-c4ccc(F)cc4C)c3n2)cn1,9,i,50µM*,50µM*,4%[87.6 µM],-26%[87.6 µM]
Cc1cc(CNc2ccc(-c3nc(CCCc4ccccc4)no3)cn2)no1,22,?,-30%,?,-18%,57%
COCCNC(=O)[C@@H]1C[C@H](Oc2ccccc2)CN1S(=O)(=O)Cc1ccccc1,3,i,-25%,-26%,-18%,-20%
